# USP2a block – qHTS Assay for Inhibitors of Ubiquitin-specific Protease USP2a Using CHOP2 as the Reporter. 0.01% of 330,000 active. Ubiquitin carboxyl-terminal hydrolase 2 (Homo sapiens), O75604. USP2 core, Ub-CHOP2 coupled fluorogenic reporter, 485/531. Potency, µM (highest dose often 38.3 µM), without a hit: at the highest dose activity change, negative = inhibition, actives largely listed as inhibitors;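 also: plate controls were DMSO wells for no effect and full inhibition by NEM control for full effect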
# Target sequence (O75604 whole entry, looked up): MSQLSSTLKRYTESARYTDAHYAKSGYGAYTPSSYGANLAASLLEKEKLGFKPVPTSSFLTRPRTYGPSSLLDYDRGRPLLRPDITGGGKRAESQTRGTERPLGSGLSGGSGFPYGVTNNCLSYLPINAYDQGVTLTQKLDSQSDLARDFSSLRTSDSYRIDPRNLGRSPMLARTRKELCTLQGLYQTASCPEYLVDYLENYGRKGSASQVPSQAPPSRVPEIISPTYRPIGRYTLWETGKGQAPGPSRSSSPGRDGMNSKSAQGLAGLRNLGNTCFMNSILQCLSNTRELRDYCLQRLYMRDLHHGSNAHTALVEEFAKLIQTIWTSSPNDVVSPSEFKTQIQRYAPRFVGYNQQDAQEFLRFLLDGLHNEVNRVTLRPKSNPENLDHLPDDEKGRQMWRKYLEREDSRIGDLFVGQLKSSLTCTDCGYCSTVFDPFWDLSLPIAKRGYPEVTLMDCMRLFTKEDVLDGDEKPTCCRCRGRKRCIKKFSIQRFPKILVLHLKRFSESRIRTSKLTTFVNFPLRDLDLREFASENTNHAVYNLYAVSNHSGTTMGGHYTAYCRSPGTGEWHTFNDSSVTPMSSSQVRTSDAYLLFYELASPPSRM
#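 USP2 core (10nM final) preincubated 30min RT with compound in 20mM Tris-HCl pH 8.0, 2mM CaCl2, 2mM beta-mercaptoethanol, 0.05% CHAPS; 25nM Ub-CHOP2 plus 25nM reporter substrate added, fluorescence (Ex485/Em531) read after 60min.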
# Mm-Cpn inhibitor – Inhibitors of TCP-1 ring complex (TRiC) of Methanococcus maripaludis (MmCpn): qHTS; Chaperonin Mm-Cpn (Methanococcus maripaludis); purified Mm-Cpn ATPase, ADP Transcreener TR-FRET; Potency, µM (series often up to 76.9 µM), without a hit: at the highest dose activity, negative = inhibition, hits mostly inhibitors; 0.031% of 330,000 active; AID 504842, 2011; also: % is scaled to controls: 0 for no effect and ±100 for the full control effect; nearly all actives have a fitted effect of over 80% in size
#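 Reaction buffer contained 30 mM Tris pH 7.4, 100 mM KCl, 5 mM MgCl2 and 1 mM DTT. Mm-CPN (25 nM final) hydrolysed 10 uM ATP over 30 min at 37°C; ADP was read by HTRF.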
# p53 reactivation – qHTS assay for re-activators of p53 using a Luc reporter; AID 504706, 2011; Potency, µM (doses to about 92.2 µM), without a hit: at the top dose activity change, positive = activation, hits mostly activators; 0.063% of 320,000 active; H1299 p53-A138V BP100-luciferase reporter, luminescence, 24 h; also: % of control where 0% means no effect; nearly all actives have a fitted effect of over 45% in size
#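 p53-null H1299 cells stably carrying temperature-sensitive p53-A138V and a BP100-luciferase reporter were pinned with compounds (4-point, 1:5 series) and held 24 hrs at 37 deg C. Luminescence was read 10 min after detection reagent.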
# Eya2 inh – qHTS Assay for Inhibitors of the Phosphatase Activity of Eya2 | AID 488837, 2010 | 0.006% of 330,000 active | Potency, µM (series often up to 76.9 µM), without a hit: at the highest dose activity, negative = inhibition, most hits filed as inhibitors | recombinant Eya2, OMFP fluorescence dephosphorylation (OMFP is methylfluorescein phosphate) | Protein phosphatase EYA2 (Homo sapiens), O00167; also: % is scaled to controls: 0 for no effect and ±100 for the full control effect
#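 Eya2 protein (added as 0.2 uM solution) was preincubated with compound for 10 min at ambient temperature in 50 mM HEPES pH 7.5, 50 mM NaCl, 5 uM MgCl2, 0.05% BSA, 1 mM DTT. OMFP (added at 50 uM) then reacted 10 min; fluorescence read at 485/525 nm.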
# ClpP mod – qHTS Assay for Activators of ClpP; ATP-dependent Clp protease proteolytic subunit (Bacillus subtilis (strain 168)), P80244; purified B. subtilis ClpP, FRET peptide cleavage, 20 min; Potency, µM (highest dose often 57.5 µM), for inactives: at the highest dose activity change, negative = active; 1.9% of 340,000 active; AID 651965, 2013; active = well fitted falling curve with a large enough effect; inconclusive = small, poorly fitted or top-dose-only effect; inactive = no such curve, though single readings can be large or run the other way; also: the source files actives as falling curves though it sought activators and does not explain the sign; nearly all actives have a fitted effect of over 65% in size
#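 Buffer: 100 mM Tris/HCl pH8, 100 mM KCl, 0.05% low protease BSA, 2.5% glycerol, 0.01% Tween-20. ClpP 10 microg/mL final; 20 min RT; delta FRET normalized to ADEP and DMSO controls.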
# a7 integrin act – qHTS for Activators of Integrin-Mediated Alleviation for Muscular Dystrophy. 0.064% of 350,000 active. Potency, µM (highest dose often 38.3 µM), inactives show at the highest dose activation, hits mostly activators. alpha7betagal myoblasts, beta-gal FDG fluorescence, 48 h. AID 624291, 2012;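 also: 100% = response of the positive control SU9516; nearly all actives have a fitted effect of over 60% in size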
#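 Alpha7betagal+/- myoblasts (passage 13) were plated 16-24 hr, then exposed to compounds (1:260 dilution of DMSO stock) for 48 hours at 37C. After MPER lysis, β-galactosidase reporter activity was read as FDG fluorescence (ex 480/em 540) after 30 minutes.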
# The depositor's hits bear a star; ? = inconclusive; . = not tested or not shown; [ ] = another dose, or the depositor's remark. Only a selection was taken, and hits are over-represented in it overall. Unless noted, calls follow the shape of the dose curve; as a rule, active = well fitted curve in the direction sought with a large enough effect; inconclusive = small, poorly fitted or top-dose-only effect, or another doubt; inactive = no such curve, though single readings can be large; an effect the other way counts as inactive or inconclusive. Potency is read from the fitted curve at half-maximal effect.
SMILES,USP2a block,Mm-Cpn inhibitor,p53 reactivation,Eya2 inh,ClpP mod,a7 integrin act
Cc1nc(N2CCN(Cc3ccc4c(c3)OCO4)CC2)c2cc(-c3ccccc3)sc2n1,-5%,-20%,7%,-5%,.,-13%
COc1ccc(CCNC(=O)CCCNC(=O)Cn2cnc3sc(C)c(C)c3c2=O)cc1OC,1%,2%,0%,-11%,0%,?
COCCCNC(=O)CC(NS(=O)(=O)c1ccc(OC)cc1)c1ccc(OC)cc1 (centres undefined),0%,4%,9%,-23%,22µM*,-9%
O=C1CC(C(=O)N2CCN(c3ccccn3)CC2)CN1Cc1ccccc1Cl (centres undefined),1%,0%,2%,14%,32µM*,-13%
N#Cc1c2c(c(NCCCN3CCOCC3)n3c1nc1ccccc13)CCC2,2%,0%,-12%,11%,32µM*,-12%
O=C(c1ccccc1NS(=O)(=O)c1ccc(Br)s1)N1CCCC1,-2%,-1%,-2%,10%,16µM*,-2%
N#Cc1nc(-c2ccc(OCc3ccc(Cl)cc3)cc2)oc1N1CCCC1,.,.,.,.,0%,.
Cc1nnc2sc(SCC(=O)Nc3ccc(Br)cc3)nn2c1=O,9%,-1%,-1%,13%,25µM*,-19%
CCn1c(-c2ccco2)nc2ccccc21,2%,-2%,?,1%,32µM*,-8%
OC(CN1C=CCc2ccccc21)c1ccc(Cl)cc1Cl (centres undefined),.,.,.,.,-15%,.
COc1ccccc1-c1nn2c(C(F)(F)F)nnc2s1,0%,-1%,3%,15%,13µM*,-15%
CN(C)c1ccc(/C=C2\c3ccccc3-c3ccc(N(C)C)cc32)cc1,.,.,.,.,0%,.
CCNC(=O)/C(C#N)=C/c1c(N2CCN(c3ccccc3)CC2)nc2c(C)cccn2c1=O,1%,-1%,-5%,-15%,1%,-1%
Cc1cc(C)cc(NC(=O)c2oc3ccccc3c2COc2ccccc2)c1,3%,-4%,9%,-1%,25µM*,9%
Cc1nn(-c2ccc(F)cc2)c2sc(C(=O)OCC(=O)N3CCC(C)CC3)cc12,1%,-3%,7%,14%,22µM*,-2%[7.66 µM]
CCOC(=O)c1nn(-c2ccc(Cl)cc2)c2nc(CC)c(C#N)c(=O)n12,?,-13%,1%,4%,896%,3%
COc1ccc(NC(=O)CC2C(=O)N(Cc3ccccc3)C(=S)N2CCN2CCOCC2)cc1 (centres undefined),-1%,-1%,-2%,8%,8.9µM*,14%
Cc1ccc(C2CC(=O)N(Cc3ccccc3)c3c2c(C)nn3-c2nc(C)cc(C)n2)cc1 (centres undefined),.,.,.,.,1%,.
N#Cc1c(N)c(C#N)c(-c2ccc(O)cc2)c2c1CCCC2,0%,-11%,-4%,-11%,22µM*,-7%
CCOC(=O)c1nc2cc3n(c(CC(C)C)c-2c1C)CC(C)=C3C,2%,-5%,-1%,0%,28µM*,-41%
COc1ccc(NC(=O)N(Cc2cccs2)Cc2cc3cc4c(cc3[nH]c2=O)OCO4)cc1,3%,0%,-6%,1%,.,.
COc1ccc(C(=O)c2oc3ccc(OC)cc3c2N)cc1,0%,-2%,?,-6%,1%,17%
COC(=O)C[C@H]1c2ccccc2S(=O)(=O)N1c1ccc(N(C)C)cc1,.,.,.,.,-1%,.
O=C(COC(=O)c1ccc(S(=O)(=O)Nc2ccccc2)cc1)NC1CCCC1,0%,1%,3%,1%,.,16%
COc1ccc(N2CCN(c3ccc(-c4nc(-c5ccccc5C)no4)cc3[N+](=O)[O-])CC2)cc1,.,.,.,.,-1%,.
SMILES,USP2a block,Mm-Cpn inhibitor,p53 reactivation,Eya2 inh,ClpP mod,a7 integrin act
CCC(=O)Nc1cc2c(C)cc(=O)oc2cc1C,0%,-4%,-1%,-27%,32µM*,16%
Cc1cccc(N2C(=O)CC(Sc3nc(-c4ccccc4)c4cc(Cl)ccc4n3)C2=O)c1 (centres undefined),-4%,-5%,14%,1%,28µM*,0%
Cc1cc(-c2ccccc2)nc(Oc2cccc(C(F)(F)F)c2)c1S(C)(=O)=O,0%,-4%,6%,20%,35µM*,-5%
COc1ccc(OC)c(/C=N/NC(=O)CC2C(=O)NN=C2C)c1 (centres undefined),3%,-3%,-21%,-5%,28µM*,11%
COc1ccccc1-n1cc(-c2ccccc2)[nH]c1=S,-2%,-5%,0%,7%,?,?
NC1CCc2ccccc21 (centres undefined),.,.,.,.,-1%,.
CC1(C)Cc2c(cnn2-c2ccccc2)-c2c1c1ccccc1n2CC(O)CBr (centres undefined),0%,-8%,-25%,14%,14µM*,-54%
CCc1sc(C(=O)Nc2cc(Cl)ccc2N2CCCCC2)cc1C,-1%,-2%,-1%,-9%,22µM*,-16%
Cc1ccc(NC(=O)N(Cc2cccs2)Cc2cc3cc4c(cc3[nH]c2=O)OCO4)cc1,5%,1%,-8%,-2%,.,.
CCCN1CNc2c(c(=O)[nH]c(=S)n2CCc2ccc(C)c(C)c2)C1,.,.,.,.,-5%,.
COc1cc(F)cc(-c2ccc3c(c2)c(-c2cccs2)c(-c2cc(OC)cc(OC)c2)n3C)c1,-5%,22µM*,27%,8%,5%,8%
Cc1ccc(-c2cc3nc(-c4ccccc4)cc(N)n3n2)cc1,0%,-2%,8%,-18%,25µM*,20%
O=C(Nc1ccc(F)cc1)N(Cc1ccco1)Cc1cc2cc3c(cc2[nH]c1=O)OCO3,2%,1%,-12%,-3%,32µM*,10%
CCOC(=O)c1ccc(NC(=O)N2CCN(c3ccccn3)CC2)cc1,1%,0%,-3%,-1%,22µM*,7%
Cc1ccc2cc(CN(c3ccccc3)S(=O)(=O)c3ccccc3)c(=O)[nH]c2c1,3%,2%,2%,-6%,.,-10%
CC(C)c1ccc(Nc2nc3c(S(=O)(=O)c4ccc(Br)cc4)nnn3c3ccsc23)cc1,.,.,.,.,-29%,.
O=C(c1cc2ccccc2[nH]1)c1cc2cc(O)ccc2[nH]1,.,.,.,.,-1%,.
CCc1ccc(S(=O)(=O)c2nnn3c2nc(NCc2cccs2)c2sccc23)cc1,.,.,.,.,28µM*,.
Cc1cc(OCc2nn[nH]n2)c2c(C)c(Cc3ccccc3)c(=O)oc2c1,-2%,-2%,1%,13%,32µM*,0%
CC(=O)N(c1ccc(Cl)cc1)C1SC(=O)N(c2ccccc2)C1=O (centres undefined),.,.,.,.,-2%,.
CC1(C)Cc2c(C#N)c(N3CCN(C(=O)c4ccccc4Cl)CC3)nc(-c3ccco3)c2CS1,-23%,-12%,-2%,-5%,28µM*,8%

# Screens as filed in PubChem.
